Assay outcomes from PubChem BioAssay.
IL1B secr inh: qHTS for Inhibitors of Inflammasome Signaling: IL-1-beta AlphaLISA Primary Screen; AID 743279, 2014; activity change, % at 57.5 µM; 4.7% of 360,000 active; THP-1 LPS/ATP IL-1B secretion, AlphaLISA, 16 h; stronger effect = lower value; in the data active means activity change below about -50%; inconclusive means mostly about -30% to -49%
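Secreted IL-1B measured by AlphaLISA bead assay after 16 h compound exposure of THP-1 cells; compounds (final up to 57.5 uM) added 1 h before LPS (250 ng/mL) and ATP (1.25 mM) stimulation; lower signal means less secretion.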
ELG1 DNA repair: qHTS screen for small molecules that inhibit ELG1-dependent DNA repair in human embryonic kidney (HEK293T) cells expressing luciferase-tagged ELG1. HEK293T ELG1-luciferase reporter, luminescence, 16 h; DNA damage induced by 5-fluorouridine. Potency, µM (doses to about 46.1 µM), hits mostly inhibitors. 2.3% of 330,000 active; further: nearly all actives have a fitted effect of over 55% in size
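Quantitative HTS, concentration-response format. 2,000 cells/well co-treated with 5-fluorouridine and compound, 16 hr in 5% CO2 at 37 °C; ONE-Glo luminescence read after 30 min.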
DT40 TDP1 CPT: qHTS for Inhibitors of human tyrosyl-DNA phosphodiesterase 1 (TDP1): qHTS in cells in presence of CPT | chicken DT40 Tdp1-/-;hTDP1 cells + 20 nM CPT, ATP luminescence, 48 h | Potency, µM (top dose mostly 46.2 µM), actives largely listed as inhibitors | 12% of 420,000 active; further: nearly all actives have a fitted effect of over 55% in size
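Chicken DT40 Tdp1-/- cells stably complemented with human TDP1 were seeded at 400 cells/well in medium containing 20 nM camptothecin, exposed to pin-transferred compounds, and grown at 37 °C for at least 48 hr. Viability was read as ATP luminescence.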
TDP1 cell noCPT: qHTS for Inhibitors of human tyrosyl-DNA phosphodiesterase 1 (TDP1): qHTS in cells in absence of CPT. Potency, µM (titrated, usually from 46.2 µM), most hits filed as inhibitors. DT40 Tdp1-/- hTDP1 cells, no CPT, ATP luminescence, 48 h. 15% of 420,000 active. AID 686978, 2013; further: nearly all actives have a fitted effect of over 55% in size
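Chicken DT40 Tdp1-/- cells stably complemented with human TDP1 were seeded at 400 cells/well with DMSO in place of 20 nM camptothecin. After compound pinning, cells grew at least 48 hr at 37 °C; viability read by CellTiter-Glo luminescence.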
HT1080NT lethal: qHTS for induction of synthetic lethality in tumor cells producing 2HG: qHTS for the HT-1080-NT fibrosarcoma cell line; HT-1080-NT fibrosarcoma viability, CellTiter-Glo ATP luminescence, 48 h; Potency, µM (top dose mostly 46.1 µM), usual class: cytotoxic; 1.6% of 360,000 active; AID 686970, 2013;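 further: NT is the 2HG producing partner of a matched IDH1 knockdown line; nearly all actives have a fitted effect of over 55% in size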
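Viability of the 2HG-overproducing fibrosarcoma line after 48 hours of compound exposure at 37 degrees C was determined by luminescence with CellTiter-Glo, and concentration-effect curves were then fitted and categorized.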
HT1080 IDH1KD tx: qHTS for induction of synthetic lethality in tumor cells producing 2HG: qHTS for the HT-1080-IDH1KD cell line; 2% of 360,000 active; Potency, µM (doses to about 46.1 µM), usual class: cytotoxic; HT-1080 IDH1 knockdown viability, ATP luminescence, 48 h; AID 686971, 2013
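IDH1KD HT-1080 cells, 750/well, RPMI + 5% FBS; compound pinned after 2 h settling; 48 h, 37 °C; CellTiter-Glo luminescence; % activity normalised to DMSO and no-cell wells; curves fitted, classed by r2 and efficacy.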
ELG1 FLuc counter: qHTS screen for small molecules that inhibit ELG1-dependent DNA repair: Hit Confirmation in Cell-Based Luciferin Assay. Potency, µM (highest dose often 46.1 µM), hits mostly inhibitors. 3% of 350 active. shares compounds with ELG1 DNA repair. cell-free firefly luciferase luminescence counter-screen, ViewLux
ELG1 Luc conf: HTS assay for small molecules that inhibit ELG1-dependent DNA repair in human embryonic kidney (HEK293T) cells expressing luciferase-tagged ELG1: Hit Confirmation; 68% of 670 active; shares compounds with ELG1 DNA repair; Potency, µM (doses to about 46.1 µM), hits mostly inhibitors; HEK293T ELG1-luciferase levels, luminescence; cells co-treated with 5-fluorouridine; further: nearly all actives have a fitted effect of over 55% in size
ELG1-Luc MMS: confirmation of human ELG1 repair inhibitors, MMS stimulated; shares compounds with ELG1 DNA repair; HEK293T luciferase-tagged ELG1 level, MMS stimulated; Potency, µM (doses to about 46.1 µM), actives largely listed as inhibitors; 53% of 670 active; further: nearly all actives have a fitted effect of over 60% in size
ELG1 5FU viab: qHTS screen for small molecules that inhibit ELG1-dependent DNA repair: Hit Confirmation with 5FU Viability; 670 tested, under 10 active; Potency, µM (doses to about 46.1 µM), usual class: cytotoxic; shares compounds with ELG1 DNA repair; AID 624250, 2012; cell viability with 5-FU, ELG1-dependent repair;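 further: ELG1-luc HEK293T cells cotreated with 5-fluorouridine at 10 µM final; viability measured 16 h after compound addition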
ELG1 MMS cell: qHTS screen for small molecules that inhibit ELG1-dependent DNA repair: Hit Confirmation with MMS Viability | AID 624251, 2012 | shares compounds with ELG1 DNA repair | 33% of 670 active | Potency, µM (series often up to 46.1 µM), usual class: cytotoxic | Cell viability with MMS, ELG1-dependent DNA repair;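 further: ELG1-luc HEK293T cells co-treated with 10 µM MMS; viability read 16 h after compound addition; nearly all actives have a fitted effect of over 60% in size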
ELG1 unstim viab: qHTS screen for small molecules that inhibit ELG1-dependent DNA repair: Hit Confirmation with Unstimulated Viability Assay. shares compounds with ELG1 DNA repair. 8% of 900 active. cell viability counter-screen, unstimulated, luminescence. Potency, µM (highest dose often 45.9 µM), usual class: cytotoxic. AID 624252, 2012;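 further: compound exposure lasted 16 hours before reading; nearly all actives have a fitted effect of over 55% in size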
FLuc enzyme: qHTS screen for small molecules that inhibit ELG1-dependent DNA repair: Hit Confirmation in Biochemical Luciferin Assay; purified firefly luciferase, luminescence counter-screen; shares compounds with ELG1 DNA repair; Potency, µM (top dose mostly 57.5 µM), hits mostly inhibitors; AID 624253, 2012; 10% of 350 active
Large screens that a line does not name were inactive (follow-up assays come after a bar, where shown). Hits are enriched below; roughly 19% of the tested compounds scored in any of these assays. Unless noted, the call rests on the fitted dose curve; in most records, active means well fitted curve in the direction sought with a large enough effect; inconclusive means small, poorly fitted or top-dose-only effect, or another doubt; inactive means no such curve, though single readings can be large; an effect the other way counts as inactive or inconclusive.

Cc1sc(NC(=O)c2ccco2)c(C(c2cccnc2)N2CCN(c3ccc(F)cc3)CC2)c1C (stereo not given)	IL1B secr inh inconclusive, DT40 TDP1 CPT 1.84µM, TDP1 cell noCPT 5.8µM, HT1080NT lethal inconclusive, HT1080 IDH1KD tx inconclusive | ELG1 FLuc counter inactive | ELG1 unstim viab inactive | FLuc enzyme inactive
CCN(CC)C(=O)c1sc(NC(=O)c2cccnc2)c(C(=O)OC)c1C	ELG1 DNA repair 2.6µM | ELG1 Luc conf 3.1µM | ELG1-Luc MMS inactive | ELG1 5FU viab inconclusive | ELG1 MMS cell inactive | ELG1 unstim viab inconclusive
Cc1ccc2c(Cl)cc(Cl)c(OCC(=O)Nc3ccc(C)c(S(=O)(=O)N(C)C)c3)c2n1	none (no result: IL1B secr inh, DT40 TDP1 CPT, TDP1 cell noCPT, HT1080NT lethal, HT1080 IDH1KD tx)
CC(=O)Nc1cc([N+](=O)[O-])ccc1N1CCOCC1	none
Fc1ccccc1CNc1ncnc2sccc12	ELG1 DNA repair 2.9µM, DT40 TDP1 CPT 4.1µM, TDP1 cell noCPT 8.2µM, HT1080 IDH1KD tx inconclusive | ELG1 Luc conf inconclusive | ELG1-Luc MMS 4.4µM | ELG1 5FU viab inactive | ELG1 MMS cell 3.1µM | ELG1 unstim viab inconclusive
O=C(OCC1CCCO1)c1ccc2c(c1)N(Cc1c(F)cccc1Cl)C(=O)c1ccccc1S2(=O)=O (stereo not given)	none (no result: IL1B secr inh, ELG1 DNA repair, HT1080NT lethal, HT1080 IDH1KD tx)
COc1ccc(NC(=O)C2CCCCC2)cc1S(=O)(=O)N1CCOCC1	none
COc1ccc2[nH]c3c(c2c1)CCN1C(=O)C(CC(=O)NCCCN(C)C)C[C@H](C(=O)N(C(C)C)C(C)C)[C@@]31C (stereo not given in full)	none
